Growth inhibition data for 38 compounds are collected here from the supplement of paper PMC6763611.

One assay has as its system Plasmodium falciparum NF54. As to the kind of experiment: growth inhibition relative to untreated control; higher = more inhibition. The following applies: 1 µM; minimal medium (MM); 72 h. Put shortly: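 Growth inhibition was measured by SYBR Green fluorescence, normalised to untreated wells and corrected for background from uninfected erythrocytes. The parasites were P. falciparum NF54 ring stages (1% hematocrit, 1% parasitemia) exposed to single 5 μM or 1 μM doses of test compounds for 72 h at 37 °C, in either minimal RPMI or minimal RPMI containing 2.2 μM folate, 7.3 μM pABA, 7.3 μM pHBA, 111 μM tyrosine, 90 μM phenylalanine and tryptophan.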
As to `c1csc(-c2cnc3sc(NCC4CCOCC4)nn23)c1`, the growth inhibition came out at 68.8%.

The compound `Cc1nc(-c2cccc(NCc3ccccc3)c2)[nH]c1C` came in with a growth inhibition of 35.9%.

`O=C1N(Cc2cc3ccccc3s2)CC2CN(Cc3ccccc3)CCN12` (stereo unspecified) gave a growth inhibition of 98%.

For the compound `Cc1cc(NC(=O)c2ccc(Oc3ccc(Cl)cc3O)o2)no1`, the growth inhibition was determined as 27.1%.

`c1ccc(C[C@@H]2CN(c3nccc(Oc4ccc(-n5ccnc5)cc4)n3)CCN2)cc1` gave a growth inhibition of 97.5%.

`O=C(NC1CCN(c2ccnc3ccccc23)C1)c1cccc(C(F)(F)F)c1` (stereo unspecified) registered a growth inhibition of more than 100%.

Regarding `NC(CC(=O)c1ccc(Cl)cc1Cl)C(Cl)(Cl)Cl` (stereo unspecified), the growth inhibition stood at 11.5%.

`CC(C)n1ncc2c(C(=O)NCC(c3cccs3)N3CCOCC3)cc(-c3ccccc3)nc21` (stereo unspecified) gave a growth inhibition of 9.61%.

Turning to `NCCC(O)C(=O)N[C@@H]1C[C@H](N)[C@@H](OC2O[C@H](CN)[C@@H](O)[C@H](O)[C@H]2O)[C@H](O)C1OC1O[C@H](CO)[C@@H](O)[C@H](N)[C@H]1O` (stereo partly specified), the growth inhibition was found to be 17.2%.

Compound `COc1ccc(C2(C(=O)Nc3ccc(Br)cc3)CCCC2)cc1` yielded a growth inhibition of 2.06%.

Take `NCC(c1cccs1)S(=O)(=O)c1ccccc1` (stereo unspecified): the growth inhibition was less than 0%.

Take `CC1=NN(c2nc3ccccc3s2)C(=O)C1Cc1cccc2ccccc12` (stereo unspecified): the growth inhibition was found to be 0.985%.

`COc1ccccc1C(C)NCC(=O)Nc1cc(C(F)(F)F)ccc1Cl` (stereo unspecified) displayed a growth inhibition of 85.5%.

`CCc1cc(=O)n(C)c(SC(C)C(=O)Nc2ccc(F)cc2)n1` (stereo unspecified) had a growth inhibition of 2.62%.

Take `Nc1ncnc2c1c(-c1cnc3ccccc3c1)nn2CC1CCNCC1`: the growth inhibition is 5.9%.

`Cc1ccc(S(=O)(=O)N2CCN(C(=O)c3cc(-c4ccccc4)n[nH]3)CC2)cc1` yielded a growth inhibition of 87.1%.

`O=C(NCCc1c[nH]c2ccccc12)c1cc2ccccc2oc1=O`: the growth inhibition was found to be 2.31%.

The compound `Cc1cc(Nc2ccncc2)n2nc(C)c(-c3ccccc3Cl)c2n1` returned a growth inhibition of 94.2%.

`O=[N+]([O-])c1cn2c(n1)OC[C@@H](OCc1ccc(OC(F)(F)F)cc1)C2` yielded a growth inhibition of 2.72%.

Compound `Cc1cc(C)n2nc(C(=O)Nc3cc(C(F)(F)F)ccc3N3CCOCC3)nc2n1` showed a growth inhibition of 77.1%.

Take `CCC(Sc1nc2ccccc2o1)C(=O)Nc1nccs1` (stereo unspecified): the growth inhibition is 33%.

On to `FC(F)(F)c1ccc(N(c2cccnc2)C2CCN(c3ccc(C(F)(F)F)cn3)CC2)cc1`, for which the growth inhibition turned out to be 38.4%.

`COc1ccc(-c2cncc3ccc(C(=O)NCCCn4ccnc4)nc23)cc1` registered a growth inhibition of 72%.

With `CC(=O)NC[C@H]1CN(c2ccc(N3CCSCC3)c(F)c2)C(=O)O1`, the growth inhibition was determined as 32.5%.

In turn, `CCc1nc2ccc(C(=O)NCc3ccc4c(c3)OCO4)cn2c1N(C)Cc1cccs1` came in with a growth inhibition of less than 0%.

`COc1cccc(OCC(=O)c2ccc(Br)cc2)c1` displayed a growth inhibition of less than 0%.

`CC(C)n1nc(-c2cc3c(Cl)cccc3[nH]2)c2c(N)ncnc21`: the growth inhibition was 16%.

`O=C(NCc1cc(Cl)cc(Cl)c1)c1c(C(F)(F)F)nc2ccccn12` came in with a growth inhibition of 10.6%.

The compound `CC(=O)NCC1CN(c2ccc(-c3ccc(CO)cc3)c(F)c2)C(=O)O1` (stereo unspecified) displayed a growth inhibition of 7.91%.

Consider `Cc1ccc(-c2nc(CN(Cc3ccccn3)C(C)C)cs2)o1`, for which the growth inhibition was 20.3%.

In turn, `CS(=O)(=O)Cc1nc2ccccc2oc1=O` had a growth inhibition of less than 0%.

Turning to `COc1ccc(Cl)cc1NC(=O)CN(C)C(=O)c1cnn(-c2ccccc2)n1`, the growth inhibition was 95.6%.

The compound `CCOc1ccccc1NC(C)C(=O)Nc1cc(C(F)(F)F)ccc1N1CCOCC1` (stereo unspecified) gave a growth inhibition of 64.5%.

`CNC1C(OC2C(OC3C(O)C(O)C(N=C(N)N)C(O)C3N=C(N)N)OC(C)C2(O)C=O)OC(CO)C(O)C1O` (stereo unspecified) registered a growth inhibition of 29.2%.

Regarding `O=C(c1cc2ccccc2o1)N1CCN(Cc2ccc3c(c2)OCO3)CC1`, the growth inhibition was determined as 12.4%.

In turn, `CC1COC2(CCN(c3nc(=O)c4cc(C(F)(F)F)cc([N+](=O)[O-])c4s3)CC2)O1` (stereo unspecified) displayed a growth inhibition of 12.6%.

The compound `CC(C)/N=c1\cc2n(-c3ccc(Cl)cc3)c3ccccc3nc-2cc1Nc1ccc(Cl)cc1` registered a growth inhibition of 89.1%.

For `CCCn1c(NC(=O)c2ccc3ccccc3n2)nc2ccccc21`, the growth inhibition was 20.1%.

Still in this assay, the particulars now being: 5 µM; MM + chorismate end-products (CM screening medium); 72 h.
On to `c1csc(-c2cnc3sc(NCC4CCOCC4)nn23)c1`, for which the growth inhibition is more than 100%.

Turning to `Cc1nc(-c2cccc(NCc3ccccc3)c2)[nH]c1C`, the growth inhibition came to 93.4%.

Consider `O=C1N(Cc2cc3ccccc3s2)CC2CN(Cc3ccccc3)CCN12` (stereo unspecified), for which the growth inhibition amounted to 96.5%.

As to `Cc1cc(NC(=O)c2ccc(Oc3ccc(Cl)cc3O)o2)no1`, the growth inhibition is 24.4%.

As for `c1ccc(C[C@@H]2CN(c3nccc(Oc4ccc(-n5ccnc5)cc4)n3)CCN2)cc1`, the growth inhibition was found to be 95.3%.

On to `O=C(NC1CCN(c2ccnc3ccccc23)C1)c1cccc(C(F)(F)F)c1` (stereo unspecified), for which the growth inhibition turned out to be 96.9%.

For `NC(CC(=O)c1ccc(Cl)cc1Cl)C(Cl)(Cl)Cl` (stereo unspecified), the growth inhibition amounted to 18.3%.

For `CC(C)n1ncc2c(C(=O)NCC(c3cccs3)N3CCOCC3)cc(-c3ccccc3)nc21` (stereo unspecified), the growth inhibition was 42.4%.

Regarding `NCCC(O)C(=O)N[C@@H]1C[C@H](N)[C@@H](OC2O[C@H](CN)[C@@H](O)[C@H](O)[C@H]2O)[C@H](O)C1OC1O[C@H](CO)[C@@H](O)[C@H](N)[C@H]1O` (stereo partly specified), the growth inhibition is less than 0%.

As to `COc1ccc(C2(C(=O)Nc3ccc(Br)cc3)CCCC2)cc1`, the growth inhibition was less than 0%.

Consider `NCC(c1cccs1)S(=O)(=O)c1ccccc1` (stereo unspecified), for which the growth inhibition is less than 0%.

On to `CC1=NN(c2nc3ccccc3s2)C(=O)C1Cc1cccc2ccccc12` (stereo unspecified), for which the growth inhibition was less than 0%.

For `COc1ccccc1C(C)NCC(=O)Nc1cc(C(F)(F)F)ccc1Cl` (stereo unspecified), the growth inhibition was 88.6%.

In the case of `CCc1cc(=O)n(C)c(SC(C)C(=O)Nc2ccc(F)cc2)n1` (stereo unspecified), the growth inhibition came to 96.9%.

Take `Nc1ncnc2c1c(-c1cnc3ccccc3c1)nn2CC1CCNCC1`: the growth inhibition was less than 0%.

Consider `Cc1ccc(S(=O)(=O)N2CCN(C(=O)c3cc(-c4ccccc4)n[nH]3)CC2)cc1`, for which the growth inhibition was 82.9%.

`O=C(NCCc1c[nH]c2ccccc12)c1cc2ccccc2oc1=O`: the growth inhibition was less than 0%.

For the compound `Cc1cc(Nc2ccncc2)n2nc(C)c(-c3ccccc3Cl)c2n1`, the growth inhibition was determined as 94%.

`O=[N+]([O-])c1cn2c(n1)OC[C@@H](OCc1ccc(OC(F)(F)F)cc1)C2`: the growth inhibition was less than 0%.

In the case of `Cc1cc(C)n2nc(C(=O)Nc3cc(C(F)(F)F)ccc3N3CCOCC3)nc2n1`, the growth inhibition stood at 75.9%.

In the case of `CCC(Sc1nc2ccccc2o1)C(=O)Nc1nccs1` (stereo unspecified), the growth inhibition was determined as 60%.

Take `FC(F)(F)c1ccc(N(c2cccnc2)C2CCN(c3ccc(C(F)(F)F)cn3)CC2)cc1`: the growth inhibition came out at 93.8%.

`COc1ccc(-c2cncc3ccc(C(=O)NCCCn4ccnc4)nc23)cc1`: the growth inhibition was determined as 84.4%.

For the compound `CC(=O)NC[C@H]1CN(c2ccc(N3CCSCC3)c(F)c2)C(=O)O1`, the growth inhibition was less than 0%.

Turning to `CCc1nc2ccc(C(=O)NCc3ccc4c(c3)OCO4)cn2c1N(C)Cc1cccs1`, the growth inhibition was less than 0%.

As for `COc1cccc(OCC(=O)c2ccc(Br)cc2)c1`, the growth inhibition is less than 0%.

As for `CC(C)n1nc(-c2cc3c(Cl)cccc3[nH]2)c2c(N)ncnc21`, the growth inhibition was found to be 57.9%.

With `O=C(NCc1cc(Cl)cc(Cl)c1)c1c(C(F)(F)F)nc2ccccn12`, the growth inhibition is 31.8%.

Turning to `CC(=O)NCC1CN(c2ccc(-c3ccc(CO)cc3)c(F)c2)C(=O)O1` (stereo unspecified), the growth inhibition is 31.4%.

Consider `Cc1ccc(-c2nc(CN(Cc3ccccn3)C(C)C)cs2)o1`, for which the growth inhibition turned out to be 81.7%.

For `CS(=O)(=O)Cc1nc2ccccc2oc1=O`, the growth inhibition is less than 0%.

For the compound `COc1ccc(Cl)cc1NC(=O)CN(C)C(=O)c1cnn(-c2ccccc2)n1`, the growth inhibition amounted to 85%.

For `CCOc1ccccc1NC(C)C(=O)Nc1cc(C(F)(F)F)ccc1N1CCOCC1` (stereo unspecified), the growth inhibition came to 91.6%.

On to `CNC1C(OC2C(OC3C(O)C(O)C(N=C(N)N)C(O)C3N=C(N)N)OC(C)C2(O)C=O)OC(CO)C(O)C1O` (stereo unspecified), for which the growth inhibition was less than 0%.

With `O=C(c1cc2ccccc2o1)N1CCN(Cc2ccc3c(c2)OCO3)CC1`, the growth inhibition was less than 0%.

`CC1COC2(CCN(c3nc(=O)c4cc(C(F)(F)F)cc([N+](=O)[O-])c4s3)CC2)O1` (stereo unspecified): the growth inhibition came out at 14.7%.

As for `CC(C)/N=c1\cc2n(-c3ccc(Cl)cc3)c3ccccc3nc-2cc1Nc1ccc(Cl)cc1`, the growth inhibition is 90%.

Regarding `CCCn1c(NC(=O)c2ccc3ccccc3n2)nc2ccccc21`, the growth inhibition turned out to be 86.1%.
